What all share (conditions): mRNA level, 48 h; actives raise or lower the signal
Read-out in one assay: CYP2C8 (gene 1558)
Briefly: LTEA_HepaRG_CYP2C8: Life Technologies and Expression Analysis (LTEA) Assay for CYP2C8 using HepaRG (AID 2283483). The method in brief: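 CYP2C8 expression measured by TaqMan qRT-PCR and normalized to three housekeeping genes. HepaRG cultures were treated for 48 h with an eight-point half-log series topping at 100 uM, vehicle 0.5% DMSO, duplicates; fitted both directions against DMSO.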

Read-out in the next assay: CYP2C9 (gene 1559)
Kind of assay: LTEA_HepaRG_CYP2C9: Life Technologies and Expression Analysis (LTEA) Assay for CYP2C9 using HepaRG (AID 2283484). The method in brief:
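CYP2C9 transcript level, quantified by TaqMan qRT-PCR against three housekeeping genes, was fitted bidirectionally relative to 0.5% DMSO. HepaRG cultures were treated 48 h, in duplicate, at eight half-log concentrations topping at 100 uM.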

Read-out in the next assay: CYP2E1 (gene 1571)
Kind of assay: LTEA_HepaRG_CYP2E1: Life Technologies and Expression Analysis (LTEA) Assay for CYP2E1 using HepaRG (AID 2283485). The procedure, abridged:
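Readout is qRT-PCR of CYP2E1 mRNA, normalized to three housekeeping genes and fitted bidirectionally against 0.5% DMSO. HepaRG cells were dosed 48 h at eight concentrations, highest 100 uM with half-log dilutions.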

Read-out in a further assay: CYP4A11 (gene 1579)
Briefly: LTEA_HepaRG_CYP4A11: Life Technologies and Expression Analysis (LTEA) Assay for CYP4A11 using HepaRG (AID 2283486). The procedure, abridged:
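CYP4A11 transcript levels were quantified by TaqMan qRT-PCR after HepaRG human liver cells were treated for 48 hours with test chemicals (top 100 uM, half-log dilutions, 0.5% DMSO). Gain or loss of signal was fitted relative to DMSO.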

Read-out in assay [1]: Cytochrome P450 3A4 (Homo sapiens) (UniProt P08684)
Briefly: LTEA_HepaRG_CYP3A4: Life Technologies and Expression Analysis (LTEA) Assay for CYP3A4 using HepaRG (AID 2283487). The procedure, abridged:
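In a human hepatic line (HepaRG), duplicate wells were treated 48 h with up to 100 uM chemical in half-log dilutions. Endpoint: CYP3A4 mRNA induction or loss relative to 0.5% DMSO vehicle, by qRT-PCR.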

Read-out in assay [2]: DNA damage-inducible transcript 3 (DDIT3), DDIT3 (gene 1649)
Briefly: LTEA_HepaRG_DDIT3: Life Technologies and Expression Analysis (LTEA) Assay for DNA damage-inducible transcript 3 (DDIT3) using HepaRG (AID 2283488). The method in brief: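 Cells are human HepaRG liver cells treated for 48 h with eight half-log concentrations up to 100 uM in 0.5% DMSO. Transcript levels come from qRT-PCR normalized to three housekeeping genes, with activity fitted in both directions relative to vehicle.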

Read-out in assay [3]: Pro-epidermal growth factor (Homo sapiens) (UniProt P01133)
Briefly: LTEA_HepaRG_EGF: Life Technologies and Expression Analysis (LTEA) Assay for Epidermal growth factor (EGF) using HepaRG (AID 2283489). The method in brief: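 qRT-PCR readout of EGF transcript after 48 h chemical exposure of HepaRG cells; eight concentrations from 100 uM down in half-log steps, duplicate wells, 0.5% DMSO vehicle. Bidirectional curve fitting against DMSO baseline.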

Read-out in assay [4]: Early growth response protein 1 (EGR1) transcription factor, EGR1 (gene 1958)
Kind of assay: LTEA_HepaRG_EGR1: Life Technologies and Expression Analysis (LTEA) Assay for Early growth response protein 1 (EGR1) transcription factor using HepaRG (AID 2283490). The procedure, abridged:
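EGR1 transcript levels quantified by qRT-PCR (Fluidigm arrays) against three housekeeping genes after 48 h chemical exposure of HepaRG cells. Eight-point half-log series topping at 100 uM, 0.5% DMSO vehicle, analyzed for gain or loss.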

Read-out in assay [5]: Ezrin (EZR), EZR (gene 7430)
Briefly: LTEA_HepaRG_EZR: Life Technologies and Expression Analysis (LTEA) Assay for Ezrin (EZR) using HepaRG (AID 2283491). The method in brief:
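Gain or loss of EZR mRNA is scored relative to 0.5% DMSO in human HepaRG cultures treated 48 h with test chemicals in duplicate, eight half-log concentrations from 100 uM.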

Read-out in assay [6]: Cytochrome P450 3A7 (Homo sapiens) (UniProt P24462)
Kind of assay: LTEA_HepaRG_CYP3A7: Life Technologies and Expression Analysis (LTEA) Assay for CYP3A7 using HepaRG (AID 2283492). The procedure, abridged:
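CYP3A7 transcript levels were read by TaqMan qRT-PCR on Fluidigm arrays after 48 h chemical exposure of human HepaRG cells, with housekeeping-gene normalisation. Eight half-log concentrations up to 100 uM in 0.5% DMSO were tested in duplicate.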

Read-out in assay [7]: Fatty Acid-Binding Protein 1 (FABP1), FABP1 (gene 2168)
Kind of assay: LTEA_HepaRG_FABP1: Life Technologies and Expression Analysis (LTEA) Assay for Fatty Acid-Binding Protein 1 (FABP1) using HepaRG (AID 2283494). The procedure, abridged:
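FABP1 expression by TaqMan qRT-PCR, normalised to three housekeeping genes, in HepaRG cells after 48 h chemical treatment. Eight-point half-log series topping at 100 uM in 0.5% DMSO, duplicates; gain or loss fitted relative to vehicle.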

Read-out in assay [8]: Cytochrome P450 4A22 (Homo sapiens) (UniProt Q5TCH4)
Briefly: LTEA_HepaRG_CYP4A22: Life Technologies and Expression Analysis (LTEA) Assay for Cytochrome P450 4A22 (CYP4A22) using HepaRG (AID 2283495). The method in brief: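 HepaRG, 48 h post-plating -> serum-free induction medium; dosed 48 h, duplicate, 8 conc. (100 uM top, half-log), 0.5% DMSO. Readout: CYP4A22 mRNA by qRT-PCR, ACTB/GAPDH/POLR2A normalization; gain/loss fit relative to DMSO.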

Read-out in assay [9]: Cytochrome P450 7A1 (Homo sapiens) (UniProt P22680)
Briefly: LTEA_HepaRG_CYP7A1: Life Technologies and Expression Analysis (LTEA) Assay for Cytochrome P450 7A1 (CYP7A1) using HepaRG (AID 2283496). The procedure, abridged:
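HepaRG, 48 h exposure, 8-pt half-log series from 100 uM, 0.5% DMSO vehicle, duplicates. Readout: TaqMan qRT-PCR mRNA vs three housekeeping genes; bidirectional curve fit against DMSO baseline.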

Read-out in assay [10]: Glutathione S-Transferase (GSTA2), GSTA2 (gene 2939)
Briefly: LTEA_HepaRG_GSTA2: Life Technologies and Expression Analysis (LTEA) Assay for Glutathione S-Transferase (GSTA2) using HepaRG (AID 2283497). The procedure, abridged:
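GSTA2 transcript levels came from Fluidigm TaqMan qRT-PCR normalized to three housekeeping genes, fitted in both directions against DMSO. HepaRG cultures received chemicals for 48 h in serum-free induction medium (0.5% DMSO), 8 half-log concentrations up to 100 uM, duplicate.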

Read-out in assay [11]: Glutamate-cysteine ligase catalytic (GCLC), GCLC (gene 2729)
Briefly: LTEA_HepaRG_GCLC: Life Technologies and Expression Analysis (LTEA) Assay for Glutamate-cysteine ligase catalytic (GCLC) using HepaRG (AID 2283498). The method in brief:
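Expression by TaqMan qRT-PCR, normalized to three housekeeping genes (ACTB, GAPDH, POLR2A), with up- or down-regulation fitted against DMSO. HepaRG cells dosed in duplicate for 48 h with 8 half-log concentrations up to 100 uM, vehicle 0.5% DMSO.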

Read-out in assay [12]: Heat shock 70 kDa protein 1 (HSPA1A), gene 3303
Briefly: LTEA_HepaRG_HSPA1A: Life Technologies and Expression Analysis (LTEA) Assay for Heat shock 70 kDa protein 1 (HSPA1A) using HepaRG (AID 2283502). The procedure, abridged: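 Cells were plated and cultured for 48 h, then switched to serum-free induction medium. Chemicals were added at eight half-log concentrations up to 100 uM for 48 h. RNA was then isolated and HSPA1A measured by qRT-PCR with bidirectional curve fitting against DMSO.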

Read-out in assay [13]: Glutathione S-transferase M3 (GSTM3), GSTM3 (gene 2947)
Kind of assay: LTEA_HepaRG_GSTM3: Life Technologies and Expression Analysis (LTEA) Assay for Glutathione S-transferase M3 (GSTM3) using HepaRG (AID 2283501). The procedure, abridged: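 qRT-PCR read-out of GSTM3 transcript, normalized to three housekeeping genes, from human HepaRG cells after 48 h chemical exposure. Eight-point half-log series, top 100 uM, 0.5% DMSO vehicle; gain or loss fitted relative to DMSO baseline.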

Read-out in assay [14]: growth arrest and DNA damage 45 (GADD45G), GADD45G (gene 10912)
Kind of assay: LTEA_HepaRG_GADD45G: Life Technologies and Expression Analysis (LTEA) Assay for growth arrest and DNA damage 45 (GADD45G) using HepaRG (AID 2283499). The method in brief: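 HepaRG, 48 h exposure, top 100 uM, half-log 8-point series, 0.5% DMSO vehicle, duplicates. Readout: GADD45G transcript by qRT-PCR (Fluidigm array), housekeeping-normalised (ACTB/GAPDH/POLR2A). Bidirectional curve fit vs DMSO baseline.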

Read-out in assay [15]: Glutamate-cysteine ligase regulatory (GCLM), GCLM (gene 2730)
Kind of assay: LTEA_HepaRG_GCLM: Life Technologies and Expression Analysis (LTEA) Assay for Glutamate-cysteine ligase regulatory (GCLM) using HepaRG (AID 2283500). The method in brief:
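Endpoint is GCLM transcript level by qRT-PCR, normalized to three housekeeping genes, after 48 h chemical exposure of human HepaRG cells (0.5% DMSO vehicle, top 100 uM, half-log dilutions). Fitting was bidirectional relative to DMSO.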

Structures are written as SMILES. The source made the active and inactive calls. How the source made its calls: active means hit-call score of the fitted dose curve at least 0.9, where 1 is the maximum; inactive means score below 0.9.

For orientation: AC50 means the midpoint of the concentration-response curve, whichever way the signal moves.

Sequence of Cytochrome P450 3A7 (Homo sapiens) (P24462 whole entry, looked up): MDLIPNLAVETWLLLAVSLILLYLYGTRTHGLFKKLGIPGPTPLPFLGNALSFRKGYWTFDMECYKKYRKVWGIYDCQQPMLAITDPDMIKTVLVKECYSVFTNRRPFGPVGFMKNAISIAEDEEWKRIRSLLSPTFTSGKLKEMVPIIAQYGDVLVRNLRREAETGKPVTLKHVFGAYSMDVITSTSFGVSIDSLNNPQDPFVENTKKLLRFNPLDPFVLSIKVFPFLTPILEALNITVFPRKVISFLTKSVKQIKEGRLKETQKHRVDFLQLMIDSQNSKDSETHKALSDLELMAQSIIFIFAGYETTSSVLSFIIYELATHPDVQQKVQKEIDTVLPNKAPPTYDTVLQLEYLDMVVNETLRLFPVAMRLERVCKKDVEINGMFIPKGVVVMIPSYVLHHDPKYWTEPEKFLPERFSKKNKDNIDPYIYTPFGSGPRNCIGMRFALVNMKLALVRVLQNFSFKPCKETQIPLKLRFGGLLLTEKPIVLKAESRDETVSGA
Sequence of Cytochrome P450 3A4 (Homo sapiens) (P08684 whole entry, looked up): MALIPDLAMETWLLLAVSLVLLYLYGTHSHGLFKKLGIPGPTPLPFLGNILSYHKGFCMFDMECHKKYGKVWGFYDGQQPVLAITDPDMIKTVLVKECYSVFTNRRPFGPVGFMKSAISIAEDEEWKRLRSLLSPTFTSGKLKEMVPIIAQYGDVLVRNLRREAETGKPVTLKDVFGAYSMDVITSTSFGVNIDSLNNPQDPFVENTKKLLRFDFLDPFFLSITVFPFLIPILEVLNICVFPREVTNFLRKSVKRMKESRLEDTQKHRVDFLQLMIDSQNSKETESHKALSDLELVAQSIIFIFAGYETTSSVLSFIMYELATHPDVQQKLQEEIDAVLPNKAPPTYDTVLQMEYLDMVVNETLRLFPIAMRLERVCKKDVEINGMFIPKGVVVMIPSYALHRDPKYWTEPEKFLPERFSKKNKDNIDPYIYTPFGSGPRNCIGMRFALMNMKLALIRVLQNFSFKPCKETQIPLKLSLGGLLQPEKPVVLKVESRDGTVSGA

For the compound `O=C(O)COc1ccc(Cl)cc1Cl`, the AC50 was 22 µM (active) with CYP2C8 (gene 1558), 29.3 µM (active) with CYP2E1 (gene 1571), 38.1 µM (active) in the assay with CYP4A11 (gene 1579) and 27.7 µM (active) in assay [6]. Moreover, the compound was classed as inactive (in the assay with CYP2C9 (gene 1559); in assay [1]; in assay [2]; in [3]; in assay [4]; in assay [5]). In addition, the compound was called inactive in assay [7], in [8], in [9], in assay [10], in [11] and in assay [12].

For the compound `N#Cc1c(Cl)c(Cl)c(Cl)c(C#N)c1Cl`, the AC50 with CYP2C8 (gene 1558) is 50 µM (active); in the assay with CYP2E1 (gene 1571) it was 66.1 µM (active); with CYP4A11 (gene 1579), 50 µM (active); in assay [1], 19 µM (active); in [2] it was 19.1 µM (active); in assay [3], 6.66 µM (active). The AC50 in [6] is 50 µM (active); in assay [7], 77.7 µM (active); in [10], 34 µM (active); in [12], 17.3 µM (active). Moreover, the call (in the assay with CYP2C9 (gene 1559); in assay [4]; in assay [5]; in assay [9]; in assay [11]; in [13]) was inactive.

`CNC(=O)Oc1ccccc1OC(C)C`: the compound was called inactive (with CYP2C8 (gene 1558); with CYP2C9 (gene 1559); with CYP4A11 (gene 1579); in assay [2]; in assay [3]; in assay [4]). For the same compound, the result in assay [5], in [7], in assay [8], in assay [10], in [11] and in [12] was inactive. Further, the results for the concentration at half-maximal activity (AC50) (with CYP2E1 (gene 1571); in assay [1]; in assay [6]) were 22.2 µM (active), 0.594 µM (active) and 1.52 µM (active), respectively.

Turning to `COP(=S)(OC)Oc1ccc(SC)c(C)c1`, the compound was classed as inactive (with CYP2C8 (gene 1558); in the assay with CYP2C9 (gene 1559); with CYP4A11 (gene 1579); in [2]; in [3]; in assay [4]). The outcome in assay [5], in assay [7], in assay [8], in assay [9], in [10] and in assay [11] was inactive. Further, the compound was called inactive in assay [14] and in assay [12]. Moreover, the AC50 with CYP2E1 (gene 1571) was 18.9 µM (active).

Regarding `CC(C)N(C(=O)COc1nnc(C(F)(F)F)s1)c1ccc(F)cc1`, the compound was called inactive (with CYP2C8 (gene 1558); in the assay with CYP2C9 (gene 1559); with CYP4A11 (gene 1579); in [1]; in [2]; in [3]). Moreover, the result in assay [4], in assay [5], in assay [6], in assay [8], in assay [11] and in assay [12] was inactive. In addition, the AC50 was 42.2 µM (active) in the assay with CYP2E1 (gene 1571), 23 µM (active) in assay [7], 24.7 µM (active) in assay [9] and 50 µM (active) in assay [10].

With `O=C(Nc1ccccc1)Nc1cnns1`, the concentration at half-maximal activity (AC50) with CYP2C8 (gene 1558) was 88.7 µM (active); with CYP2C9 (gene 1559) it was 84 µM (active); with CYP2E1 (gene 1571), 70.3 µM (active); with CYP4A11 (gene 1579), 72.9 µM (active); in assay [2], 79.2 µM (active); in assay [6] it was 50 µM (active). The half-maximal activity concentration (AC50) in assay [7] is 65.5 µM (active); in [8], 73.5 µM (active); in [9], 50 µM (active); in assay [10], 65.3 µM (active); in assay [15], 80.3 µM (active). Further, the compound was called inactive in assay [1], in [3], in assay [11] and in assay [12].

The record behind these values is PubChem BioAssay (EPA / NIEHS).
